Screens deposited in PubChem by University of Kansas High Throughput Screening Laboratory.
mHTT-CaM PPI inh – mutant huntingtin-calmodulin interaction inhibitors – biochemical, AlphaScreen, primary screen; P42858; 190,000 compounds, 3.6% hits; inhibition, % at 15 µM; AID 1671202, 2021; AlphaScreen His-mHTT/GST-CaM binding, luminescence;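 further: 0% = both proteins with DMSO and 100% = one protein alone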
Pf apPOL inh – Pf-apPOL inhibitors, biochemical, fluorescence; Recombinant Pf-apPOL, molecular beacon fluorescence, 1.5 h; inhibition, % at 10 µM; 210,000 compounds, 0.25% hits; AID 1794808, 2022
The depositor's hits bear a star; i = inactive; x = not tested or not shown; ! = not active in a repeat. Hits are enriched below; roughly 3.6% of the tested compounds scored in any of these assays. No stated cut-off is given here; in the data, active means inhibition above about 50%; inactive means the rest.

SMILES	mHTT-CaM PPI inh	Pf apPOL inh
O=C1OCCN1C(=O)[C@H]1[C@H](c2ccc(Cl)cc2)C(c2ccccc2)=NN1c1ccc(Br)cc1	64.6*	-3.4
CCN(CC)c1cc2c(c3c1ccn3C)C1CCC2O1 (configuration not stated)	5.3	2.0
COc1ccccc1NS(=O)(=O)c1ccc2[nH]c(=O)sc2c1	-2.0	-0.5
CCc1ccc(NC(=O)c2cc3c(CO)cnc(C)c3oc2=Nc2ccc(OC)cc2OC)cc1	4.0	56.8*
C=CCOc1ccc(/C=C2/C(=O)ON=C2C)cc1OC	87.0*	-3.8
Cc1ccc(OCC(O)CNC(C)(C)C)cc1C (configuration not stated)	0.3	0.1
O=C(Nc1ccccc1)c1cc(-c2ccc(Cl)cc2)oc1C(F)(F)F	x	-2.3
Cn1cc2c3c(cccc31)CN(C(=O)c1cc(F)cc(F)c1)CC2	29.6	-1.0
COc1ccccc1CC(=O)N1CCN(c2ccc(-c3ccccn3)nn2)CC1	100.2*	-21.2
O=C(NCCCn1ccnc1)Nc1cccc(Cl)c1	88.7*	0.5
CCN1C(=O)Cc2cc(C(=O)NCc3ccccn3)ccc21	1.7	-2.7
CCN(CC)Cc1c(O)ccc2c1OC(=Cc1ccc(C)cc1)C2=O	6.4	-21.5
Cc1ccc(C)c(S(=O)(=O)N2CCCC(C)(C(=O)NCc3ccc(F)cc3)C2)c1 (configuration not stated)	60.6*	-1.5
COc1cccc(NC(=O)CC2Nc3ccccc3NC2=O)c1 (configuration not stated)	8.5	3.1
c1coc(CN2COc3cc4c(cc3C2)OCN(Cc2ccco2)C4)c1	3.0	x
O=C1[C@H](Cc2ccccc2)NCCCC[C@@H](c2ccc(Cl)cc2)N1Cc1ccccc1	91.1*	-3.8
Cc1ccc(S(=O)(=O)N=C2C=CC(=O)C=C2)c(C)c1	39.0	-7.4
Cc1ccc(C=C2Oc3c(ccc4c3CN(Cc3ccccn3)CO4)C2=O)o1	100.2*	4.0
CNC(=O)NC(=O)COc1cc(=O)n2cccc(C)c2n1	-12.2	-6.0
CC1=C(C(=O)Nc2ccccn2)C(c2ccc(F)cc2)C2=C(CCCC2=O)N1 (configuration not stated)	0.0	1.6
CCN(C(=O)CN1C(=O)NC2(CCCCC2)C1=O)c1ccccc1	-3.1	-2.5
CCN(CC)c1ccc(/C=C2/C(=O)N(c3ccccc3)N=C2C)cc1	65.0*	-4.5
COc1cc(N2CN=c3s/c(=C\c4cccs4)c(=O)n3C2)cc(OC)c1OC	41.0	-8.2
COc1ccc(CC(=O)N2CCC(c3cnn(-c4ccc(C)cc4)c3)CC2)cc1	6.3	-5.7
O=C(Nc1ccc2c(c1)OCO2)C1CCN(c2cncnc2N2CCCCC2)CC1	28.9	5.4
SMILES	mHTT-CaM PPI inh	Pf apPOL inh
CC(C)CCOc1ccc(C(=O)Nc2sc3c(c2C#N)CCC3)cc1	-0.4	-4.0
COc1ccc(/C=C2\C(C)=C(C#N)c3nc(N)c(C#N)c(C)c32)cc1Br	20.0	-5.1
Cc1ccnc(N2CCCC(C(=O)N3CCCCCC3)C2)n1 (configuration not stated)	-2.3	-3.8
O=C(CC1COc2ccccc2NC1=O)NCc1ccc2c(c1)OCO2 (configuration not stated)	-1.9	-2.8
Cc1ccc(C(=O)N2CCC(CCNS(=O)(=O)c3cccc4cccnc34)CC2)cc1	62.4*	-1.0
Cc1cccc(CNC(=O)c2nn(C)c3c2CN(C(=O)c2cccs2)CC3)c1	29.5	-11.7
O=C(CSc1nnc(-c2ccccc2)c(-c2ccccc2)n1)N1CCCCC1	13.3	-2.6
CC(C)(C)NCC(O)COc1ccc(C23CC4CC(CC(C4)C2)C3)cc1 (configuration not stated)	100.3*	-0.1
COc1ccc(OC)c(NC(=O)c2cc(S(=O)(=O)NCc3ccccc3)ccc2F)c1	13.0	-8.2
CCOc1cccc2c1OC(c1ccc(F)c(F)c1)N1N=C(c3ccco3)CC21 (configuration not stated)	14.0	-29.2
NNC(=O)Cc1csc(-c2cccs2)n1	x	-8.7
COc1ccc(Cl)cc1S(=O)(=O)N1CCCC(C)(C(=O)NCc2ccccc2)C1 (configuration not stated)	95.2*	-1.5
O=C1NC(=Nc2ccccc2)S/C1=C/c1cc(Br)ccc1O	55.0*	-41.3
CC(C)CN(CC(C)C)S(=O)(=O)N1CCC(C(=O)O)CC1	-5.0	33.4
C=CCN(CC=C)S(=O)(=O)c1ccc2nc(NC(=O)Cc3cccs3)sc2c1	15.8	-2.0
Cc1ccc(C(=O)Sc2n[nH]c(=O)[nH]c2=O)cc1	98.0*	11.6
CN1CCN(C(=O)CN2C(=O)/C(=C/c3ccc(C(F)(F)F)cc3)Sc3ccccc32)CC1	51.0*	1.8
Cc1ccc2[nH]cc(CCN3CC(C(=O)Nc4ccccc4Cl)CC3=O)c2c1 (configuration not stated)	44.6	3.2
COc1ccc(C2Oc3ccc(Cl)cc3C3CC(c4ccco4)=NN32)cc1 (configuration not stated)	37.0	-16.4
Oc1ccc(/C=N\Nc2nncn2/N=C\c2ccc(O)c(O)c2)cc1O	i	x
O=C1Nc2ccc(Br)cc2/C1=C/c1cccs1	58.0*	1.2
Cc1ccc(C(=O)N2CCC(CCNS(=O)(=O)c3ccc(F)cc3)CC2)cc1	53.2*	-1.6
CCC(=O)N(C)CC(=O)N1N=C(c2ccc(C)c(C)c2)CC1c1ccc(F)cc1 (configuration not stated)	71.5*	-6.3
CCN1CCN(c2ncc3c(n2)CCN(CCc2ccccc2)C3)CC1	96.6*	-6.6
CCN(CC)c1ccc(NC(=O)c2cnccn2)cc1	59.6*	1.6
SMILES	mHTT-CaM PPI inh	Pf apPOL inh
Cc1ccc(CNC(=O)c2cnn3c(C)c(Cc4cccc(Br)c4)c(C)nc23)cc1	6.0	-6.3
O=C(NCc1ccccn1)C1CCN(c2nc3ccccc3o2)CC1	1.0	-11.5
O=C1OC(c2ccccc2F)=N/C1=C/c1ccc(Cl)cc1Cl	-4.0	6.5
CCC(=O)N1CCc2sc(C(=O)N3CCN(c4cc(C)ccc4C)CC3)cc2C1	65.7*	1.9
CN(C)c1ccc(/C=C2/SC(=Nc3ccccc3Cl)NC2=O)cc1	54.0*	-69.1
CC1C(=O)N(Cc2cn(CC3CCCCC3)nn2)CCS(=O)(=O)N1Cc1ccc(-c2ccc(Cl)c(Cl)c2)cc1 (configuration not stated)	16.0	-8.9
CC(C)NC(=O)c1cc(-c2cccs2)on1	x	-3.8
OC[C@@H]1[C@@H](c2ccc(Cl)cc2)C(c2ccccc2)=NN1c1ccccc1	86.4*	-4.6
Cc1c(Cl)cccc1N(CC(=O)N1CCN(c2ccc(F)cc2)CC1)S(C)(=O)=O	27.8	-21.3
O=C(c1ccccn1)N1CC(c2nc(-c3ccccc3)no2)C2(CCOCC2)C1 (configuration not stated)	7.2	-9.1
O=C(CSc1nc2sc3c(c2c(=O)n1-c1ccccc1)CCCC3)NCc1ccco1	10.9	-2.8
CCC(=O)NC(c1ccccc1OC)c1ccc2cccnc2c1O (configuration not stated)	100.0*	-0.6
